Screening results from PubChem.
The list is not random: actives were taken first. Their share in the collection is about 11%.
VP16 counter: inhibits Gal4-VP16 luciferase reporter, ROR gamma counter-screen | Drosophila S2 Gal4-VP16 UAS-luciferase, luminescence, 20 h | Potency, µM (series often up to 53.6 µM), for the others: at the top dose activity, negative = inhibition, actives largely listed as inhibitors | 3.5% of 310,000 active | AID 2546;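 also: Gal4-VP16 expression switched on by copper sulfate through the metallothionein promoter; potency is read from the fitted curve at half-maximal effect; % is scaled to controls: 0 for no effect and ±100 for the full control effect; nearly all actives have a fitted effect of over 50% in size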
SW480 rerep: induces DNA re-replication in SW480 colon adenocarcinoma cells; SW480 DNA re-replication, Hoechst DNA content imaging, 48 h; Potency, µM (doses to about 46.1 µM), without a hit: top-dose re-replication activation, most hits filed as activators; 1.8% of 340,000 active; AID 624297; also: potency is read from the fitted curve at half-maximal effect; % of control where 0% means no effect; nearly all actives have a fitted effect of over 55% in size
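Per well, 250 cells were exposed to pinned compound for 48 hr. Nuclear DNA was visualised with Hoechst (40 min, 37 C) and total object intensity recorded by fluorescence scanning.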
RORgamma inh: inhibitors of mouse ROR gamma transcriptional activity; P51450; Drosophila S2 Gal4-RORgamma UAS-luciferase reporter, 20 h; Potency, µM (titrated, usually from 53.6 µM), for inactives: at the highest dose activity change, negative = inhibition, hits mostly inhibitors; 5.4% of 310,000 active; also: potency is read from the fitted curve at half-maximal effect; % is scaled to controls: 0 for no effect and ±100 for the full control effect; nearly all actives have a fitted effect of over 60% in size
Target sequence (P51450 whole entry, looked up, the tested form may be a part): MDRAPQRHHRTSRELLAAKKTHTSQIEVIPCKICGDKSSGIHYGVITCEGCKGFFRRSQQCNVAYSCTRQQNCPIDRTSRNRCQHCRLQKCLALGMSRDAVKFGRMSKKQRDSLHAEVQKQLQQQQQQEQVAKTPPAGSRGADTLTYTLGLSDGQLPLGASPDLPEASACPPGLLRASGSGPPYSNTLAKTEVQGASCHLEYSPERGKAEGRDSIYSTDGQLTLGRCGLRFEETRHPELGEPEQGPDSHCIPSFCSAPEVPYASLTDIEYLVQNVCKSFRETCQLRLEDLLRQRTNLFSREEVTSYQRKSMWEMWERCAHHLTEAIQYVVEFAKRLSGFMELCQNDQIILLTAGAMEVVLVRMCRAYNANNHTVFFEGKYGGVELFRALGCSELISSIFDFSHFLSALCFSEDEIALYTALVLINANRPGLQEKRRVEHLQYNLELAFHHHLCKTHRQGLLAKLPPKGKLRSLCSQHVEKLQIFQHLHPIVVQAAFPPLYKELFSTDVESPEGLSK
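Using a luciferase readout, inhibitors were identified by reduced reporter activity in Drosophila cells coexpressing a copper-inducible Gal4–ROR gamma fusion and UAS-driven Photinus luciferase, incubated 20 hr after 700 uM copper sulfate.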
MCF10A rerep: DNA re-replication induction in MCF 10a cells. Potency, µM (series often up to 46.1 µM), without a hit: at the top dose activity, positive = re-replication, actives largely listed as activators. MCF 10A DNA re-replication, Hoechst nuclear intensity, 48 h. 2.9% of 350,000 active; also: potency is read from the fitted curve at half-maximal effect; % of control where 0% means no effect; nearly all actives have a fitted effect of over 50% in size
IL-1B inflam inh: inflammasome signaling inhibition, IL-1 beta readout; 4.7% of 360,000 active; THP-1 LPS/ATP IL-1B secretion, AlphaLISA, 16 h; hits give low values; activity change, % at 57.5 µM; in the data active = activity change below about -50%; inconclusive = mostly about -30% to -49%; also: % is scaled to controls: 0 for no effect and ±100 for the full control effect
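Secreted IL-1B measured by AlphaLISA bead assay after 16 h compound exposure of THP-1 cells; compounds (final up to 57.5 uM) added 1 h before LPS (250 ng/mL) and ATP (1.25 mM) stimulation; lower signal means less secretion.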
* hit, by the source's call; u = inconclusive; x = no result given; ! = repeats disagree; [ ] = dose if it differs, or a comment. Unless noted, calls follow the shape of the dose curve; as a rule, active = well fitted curve in the direction sought with a large enough effect; inconclusive = small, poorly fitted or top-dose-only effect, or another doubt; inactive = no such curve, though single readings can be large; an effect the other way counts as inactive or inconclusive.

SMILES	VP16 counter	SW480 rerep	RORgamma inh	MCF10A rerep	IL-1B inflam inh
O=Nc1c(O)[nH]c2c(Cl)c(Cl)ccc12	0.0%	x	-29.8%	x	x
CC1=CC(=C2C(=O)c3ccccc3C2=O)C=C(C)N1C	-4.3%	3.3%	-6.8%	13.8%	-24.6
Cc1ccc(C(=O)NNC(=S)NC(=O)COc2ccccc2)cc1	-20.0%	-0.9%	u	-13.4%	33.0
O=[N+]([O-])c1ccccc1C1Nc2cccc3cccc(c23)N1	-1.0%[0.365 µM]	u	1µM*	17.9%	-65.9*
CN1C[C@@H]2[C@@H]3C(=O)N(C)C(=O)[C@@H]3[C@](C)(C1=O)N2C(=O)c1ccc(Cl)cc1	x	2.3%	x	-23.6%	9.6
O=C(/C=C\Nc1ccc2c(c1)OCO2)c1ccccn1	2.24µM*	0.0%	1.12µM*	-6.8%	-23.4
COc1ccc(C(=O)NC(=S)Nc2ccc(N3CCN(C(C)=O)CC3)cc2)cc1[N+](=O)[O-]	17.8µM*	-2.4%	u	8.9%	-1.2
O=C(O)CSc1nc2ccccc2n1-c1ccccc1	1.1%	-2.3%	3.6%	-0.5%	-81.3*
Cc1cccc(NS(=O)(=O)c2cccc(C(=O)N3CCCCCC3)c2)c1	x	1.4%	x	5.2%	8.0
CCCCOc1ccc(C(=O)NNC(=S)NC(=O)CC)cc1	u	u	-28.9%	u	-96.1*
CCCS(=O)(=O)NC(=O)C1(C)CCCN(C(=O)c2c(OC)cccc2OC)C1 (stereo not given)	x	x	x	x	-8.9
CCCCCCCc1cc2c(cn1)=C(OC)C(C)(OC(C)=O)C(=O)C=2Cl (stereo not given)	19.1%	x	38.1%	x	x
CCn1c2ccccc2c2cc(/C=N/n3c(-c4cc(C)[nH]n4)n[nH]c3=S)ccc21	u	-32.3%	-34.2%	8.2µM*	30.8
NC(=S)NN=C1C2CC3CC(C2)CC1C3	u	u	2µM*	19.2%	0.1
Cc1cccc(-c2nc(CN3CCCC(C(=O)NC4CCCCCC4)C3)c(C)o2)c1 (stereo not given)	6.6%	u	-11.7%	u	-65.7*
Cc1ccccc1C(=O)Nc1cccc(-c2cn3ccccc3n2)c1	1.8%[10 µM]	-13.1%	-7.3%	12.5%	-79.9*
CC(=O)c1c(C(C)=O)c(C)n(-c2nc(-c3ccc(C)c(C)c3)c(C)s2)c1C	u	2.9%	u	7.7%	-66.8*
CC(=O)C(Cl)C(=O)Nc1ccccc1 (stereo not given)	u	u	u	u	-85.6*
CCC12CC1(C(=O)OC)C(=O)N1CCc3c([nH]c4ccccc34)C12 (stereo not given)	x	x	x	x	-58.9*
CCOc1cc(/C=C2\N=C(SC(C)C(N)=O)N(c3ccc(OC(F)F)cc3)C2=O)ccc1O (stereo not given)	u	18.4µM*	0.0%	10.3µM*	-11.9
O=c1c(-c2ccccc2)nc2cnc(Nc3ccccc3)nc2n1Cc1cccs1	-3.5%	x	-3.2%	x	x
O=C(CSc1n[nH]c(-c2ccncc2)n1)Nc1ccccc1Cl	x	-30.3%	x	25.7%	34.4
NC(=O)c1ccc(OCC(=O)N2CCNC2=O)cc1	x	4.4%	x	-20.5%	17.4
Clc1ccc(-c2nsc(N3CCOCC3)n2)c(Cl)c1	-14.8%	-8.0%	u	7.4%	-11.7
NC(=O)C[C@H](N)c1cn([C@@H](CC(N)=O)C(=O)N2CCNCC2)nn1	x	-6.2%	x	15.0%	-18.6
SMILES	VP16 counter	SW480 rerep	RORgamma inh	MCF10A rerep	IL-1B inflam inh
S=C(c1nc2ccccc2[nH]1)N1CCOCC1	6.31µM*	-23.9%	5.01µM*	-1.1%	-10.5
Cn1c(N2CCN(C(=O)Nc3ccc(F)cc3)CC2)nc2ccccc21	-1.0%	0.3%	-1.5%	8.1%	-11.9
CCCC(=O)Nc1ccc(C(=O)NNC(=O)c2cccs2)cc1	5.5%	-10.6%	13.8%	-1.9%	10.6
COc1cccc(/C=N/NC(=O)C(=O)NCc2cccnc2)c1OC	1.3%	-7.0%	8.5%	u	0.0
CN1CCC(NC(=O)c2cc(-c3cccc(Br)c3)nc3ccccc23)CC1	-8.1%	u	u	8.9%	-79.1*
CN(CC(=O)Nc1ccccc1Br)C(=O)c1ccccc1OCc1ccc(F)cc1	x	-26.3%	x	2.4%	-29.7
Cc1ccc(C(=O)Nc2nc(-c3ccccn3)cs2)o1	u	13.9%	12.6µM*	1.4%	164.6
O=C(Nc1ccc(Br)cn1)c1cccc(-c2cc3ccccc3oc2=O)c1	-22.9%	u	3.4%	18.4µM*	17.4
CN(C)Cc1csc(NC(=O)Nc2cccc(C(F)(F)F)c2)n1	x	x	x	x	-6.7
O=C(Cc1ccccc1)Nc1ccc(N2CCCCC2)cc1	-13.5%	3.6%	-11.6%	10.5%	-22.5
CC(C)CN(C(=O)COC(=O)c1cc2ccccc2cc1O)c1c(N)n(Cc2ccccc2)c(=O)[nH]c1=O	x	-22.5%	x	u	-54.4*
O=C(CSc1c2c(nc3ccccc13)CCCC2)NCc1ccco1	-1.6%	-0.1%	1.7%	-5.7%	4.6
OCC(O)C(O)C(O)C(O)CO (stereo not given)	-3.8%	-7.9%	10.1%	-1.6%	x
CCCC(=O)N(CCN1CCOCC1)c1nc2c(C)cccc2s1	-1.1%	u	-26.3%	2.0%	-51.5*
c1ccc(N(c2ccccc2)c2nc(-n3ccnc3)nc(-n3ccnc3)n2)cc1	-12.7%	13.6%	-28.2%	20µM*	-3.9
COC(=O)[C@@H](NC(=O)O[C@@H]1C(=O)c2cc(Br)ccc2O[C@H]1c1ccc2c(c1)OCO2)C(C)C	4.3%	x	21.3%	x	x
CN1C2CCC1CC(OC(=O)C(O)c1ccccc1)C2 (stereo not given)	1.2%	x	-12.4%	x	x
COc1ccc(NC(=O)/C(C#N)=C/C=C/c2ccco2)cc1	-18.7%	8.2µM*	-19.5%	14.6µM*	-67.0*
O=C(CSc1nnc(-c2ccncc2)o1)Nc1cccc(F)c1	x	-21.8%	x	-5.6%	-3.4
CC(C)S(=O)(=O)c1csc(C(=O)NN)c1-n1cccc1	3.5%	-10.5%	u	0.1%	-8.8
CC1(C)CC(NC(=O)c2ccc(F)cc2)CC(C)(C)N1	x	x	x	x	-1.1
Cc1ccc(C(=O)NC(=S)N2CCN(c3ccc([N+](=O)[O-])cc3)CC2)cc1	1µM*	-38.9%	0.708µM*	1.9%	-2.3
Cc1ccc(C)c(NC(=S)NNC(=O)c2csc3c2CCC(C)C3)c1 (stereo not given)	-24.0%	-0.3%	5.01µM*	-5.6%	u
COC1=CC(=O)CC(C)C12Oc1c(Cl)c(OC)cc(OC)c1C2=O (stereo not given)	-11.1%	23.1µM*!	-0.3%	u	-15.2
COC(=O)c1ccc(COC(=O)c2[nH]c(C)c(C(C)=O)c2C)o1	7.94µM*	-1.1%	u	13.3%	38.5
O=C(CSCc1ccccc1Cl)NNC(=S)Nc1ccccc1	-6.9%	-0.7%	15.8µM*	-3.0%	-21.5
COc1cc(/C=N/O)cc(Cl)c1OC	10.1%	-0.4%	-2.7%	0.5%	11.4
CC(=O)c1ccc(-c2ccc(C(=O)NC3CC(C)(C)NC(C)(C)C3)o2)cc1	x	-3.1%	x	6.5%	-55.6*
